Among the data in PubChem BioAssay (EPA / NIEHS) are outcome and AC50 values, retold here.

A word on the AC50: it is the concentration giving half of the maximal activity seen.

Structures are written as SMILES. Activity calls are given as the source filed them. How the source made its calls: active means hit-call score of the fitted dose curve at least 0.9, where 1 is the maximum; inactive means score below 0.9.

Read-out in the experiment: CYP3A5 (gene 1577)
As to the kind of experiment: LTEA_HepaRG_CYP3A5: Life Technologies and Expression Analysis (LTEA) Assay for CYP3A5 using HepaRG (AID 2283493). The following applies: mRNA level, 48 h; actives raise or lower the signal. Summed up:
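HepaRG cells, plated 48 h then in serum-free induction medium, dosed in duplicate for 48 h with eight half-log concentrations up to 100 uM in 0.5% DMSO. Gene mRNA by Fluidigm TaqMan qRT-PCR, normalized to ACTB, GAPDH, POLR2A.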
For `O=C(O)c1ccccc1`, the compound was called inactive. Regarding `CCOC(=O)COc1cc(-n2ncc(C(F)(F)F)c(C)c2=O)c(F)cc1Cl`, the outcome was inactive. Take `CCOC(=O)c1ccc(O)cc1`: the compound was classed as inactive.

Consider `O=C(Nc1ccc([N+](=O)[O-])cc1Cl)c1cc(Cl)ccc1O`, for which the concentration at half-maximal activity (AC50) is 7.24 µM (active). Consider `Cc1nn(C)c(Oc2ccccc2)c1C=NOCc1ccc(C(=O)OC(C)(C)C)cc1`, for which the AC50 is 9.26 µM (active). Consider `CCCCCCC(C)OC(=O)COc1nc(F)c(Cl)c(N)c1Cl` (stereo unspecified), for which the result was inactive.

On to `CCCCC(CC)COC(=O)c1ccccc1C(=O)O` (stereo unspecified), for which the outcome was inactive.

As to `COc1c(Cl)ccc(Cl)c1C(=O)O`, the compound was classed as inactive. In the case of `CC(=O)[C@H]1CC[C@H]2[C@@H]3CCC4=CC(=O)CC[C@]4(C)[C@H]3CC[C@]12C`, the AC50 is 84.6 µM (active). Consider `CCC(C)OC(=O)N1CCCCC1CCO` (stereo unspecified), for which the result was inactive. With `CC(=O)S[C@@H]1CC2=CC(=O)CC[C@]2(C)[C@H]2CC[C@@]3(C)[C@@H](CC[C@@]34CCC(=O)O4)[C@H]12`, the half-maximal activity concentration (AC50) was 50 µM (active).

As to `CCCCCOC(=O)COc1cc(N2C(=O)C3=C(CCCC3)C2=O)c(F)cc1Cl`, the outcome was inactive. Regarding `S=C([S-])NCCNC(=S)[S-].[Mn+2]`, the concentration at half-maximal activity (AC50) was 3.47 µM (active). In the case of `CCCCOC(=O)C(C)Oc1ccc(Oc2ccc(C(F)(F)F)cn2)cc1` (stereo unspecified), the compound was called inactive.

With `CCCCOCCOCCOCc1cc2c(cc1CCC)OCO2`, the compound was called inactive. With `CC1(C)C(C=C(Cl)Cl)C1C(=O)OCc1cccc(Oc2ccccc2)c1` (stereo unspecified), the result was inactive. For the compound `COC(=O)c1ccc(I)cc1S(=O)(=O)NC(=O)Nc1nc(C)nc(OC)n1`, the compound was called inactive. On to `c1ccc(Nc2ccccc2)cc1`, for which the compound was called inactive. For the compound `CCCCOC(=O)[C@@H](C)Oc1ccc(Oc2ccc(C(F)(F)F)cn2)cc1`, the outcome was inactive. For the compound `CCCN(CCC)c1c([N+](=O)[O-])cc(C(F)(F)F)c(N)c1[N+](=O)[O-]`, the result was inactive.

Turning to `C[C@]12C[C@H](O)[C@H]3[C@@H](CCC4=CC(=O)CC[C@@]43C)[C@@H]1CC[C@@H]2C(=O)CO`, the outcome was inactive. Take `COCCO`: the result was inactive.

As to `CCCN(CCC)C(=O)SCC`, the compound was called inactive. As for `c1ccc2[nH]c(-c3cscn3)nc2c1`, the call was inactive. As for `CC(C)CCCCCCc1ccc(O)cc1`, the compound was called inactive. `C[C@]12CC[C@@H]3c4ccc(O)cc4C[C@@H](CCCCCCCCCS(=O)CCCC(F)(F)C(F)(F)F)[C@H]3[C@@H]1CC[C@@H]2O` (stereo partly specified): the AC50 was 15.7 µM (active).
